HSP90 refold inh: blocks HSP90-mediated luciferase refolding in reticulocyte lysate | Rabbit reticulocyte lysate, luciferase refolding luminescence, 3 h | inhibition, % at 5.6 µM | 290,000 compounds, 0.91% hits;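 active = inhibition above the screen-wide mean plus 3 SD, computed separately per campaign, cut at about 16% in these data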;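 note: 0% = DMSO wells and 100% = 60 µM geldanamycin wells; inhibitors lower the luminescence because luciferase stays unfolded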
HSF-1 act: increases HSF-1 driven luciferase reporter signal | 300,000 compounds, 1.7% hits | NIH3T3-HGL HSF-1 luciferase reporter, MG132, 8 h; 100% = twice DMSO control signal | activation, % at 9 µM;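 active = mean replicate activation of at least 50% with a set share of replicates each reaching 50%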;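 note: 0% = median of the neutral control wells and 100% = twice that signal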
ARNT TACC3 PPI: disrupts binding between human ARNT and TACC3. AlphaScreen His-ARNT PAS-B/GST-TACC3 binding, luminescence; TACC3 fragment carries E629A point mutation. inhibition, % at 9.99 µM. 390,000 compounds, 0.66% hits. AID 623870;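 active = mean inhibition of replicates at least 50% and at least half of replicates each reaching 50%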;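 note: 0% = complete ARNT plus TACC3 wells and 100% = ARNT alone without TACC3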
HIF activator: HIF pathway transcriptional activation; U2OS HRE-luciferase reporter, luminescence; normalized: DMSO 0%, desferrioxamine 100%; activation, % at 7.5 µM (by protocol); 300,000 compounds, 0.32% hits;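 active = mean activation of at least 10% of the iron chelator positive control signal, with at least half of replicates also reaching 10%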
HSF1 inhib: HSF1 inhibition. NIH3T3-HGL HSE-luciferase, MG132-induced, luminescence 8 h; active compounds read low. activity change, negative = inhibition, % at 7.5 µM (by protocol). 300,000 compounds, 0.77% hits. AID 2098;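 active = more than half of replicate wells show activity change below -50%, luminescence cut by over half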;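 note: luciferase reports HSF-1 transcriptional activity via heat shock element; 0% = median of DMSO wells and -100% = zero luminescence signal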
Active calls of the source: *; x = no result shown; + = active, no number. An excerpt weighted towards active compounds, which were near 3.1% of everything screened.

SMILES | HSP90 refold inh | HSF-1 act | ARNT TACC3 PPI | HIF activator | HSF1 inhib
Cc1[nH]n(-c2ccc(Br)cc2)c(=O)c1/C=N/NC(=O)c1ccccc1 | -0.8 | 38.8 | 27.4 | 1.1 | 13.4
C[C@@H]1CN([C@@H](C)CO)C(=O)c2cc(-c3ccccc3F)cnc2O[C@H]1CN(C)C(=O)c1ccccn1 | x | x | -8.4 | x | x
CCN(CC)C(=O)Cn1nc(-c2ccncc2)nc1SCC(=O)Nc1ccc(OC)cc1 | -1.8 | 58.1* | x | -0.6 | 24.2
Fc1ccc(/C=C2\CCCC3=C2Nc2ncnn2C3c2ccc(F)cc2)cc1 (configuration not stated) | 1.1 | 98.3* | -1.3 | 0.6 | 65.9
Cc1cc(C)nc(NC(=O)Nc2ccc3c(c2)OCO3)c1 | -0.7 | 64.9* | 4.0 | 2.8 | 29.4
CCOC(=O)C1=NN(C(=O)c2cccc(Br)c2)C(O)(C(C)(C)C)C1 (configuration not stated) | -0.5 | 18.0 | x | 0.3 | 6.6
CCC(=O)NC(=S)Nc1ccc(NC(=O)COc2ccc(Cl)cc2Cl)cc1 | 1.1 | 52.7* | 1.5 | 3.3 | 30.9
CN(Cc1nnc(-c2ccc(F)cc2)o1)c1ccccc1 | 5.3 | 59.7* | x | -1.2 | 13.2
CCOc1ccc(C(=O)/C=C/c2ccc(OC)c(OC)c2)cc1 | 1.7 | 25.6 | 0.3 | 1.0 | 9.5
C/C(N)=C(/C#N)C(=O)CSc1nnc(Nc2ccccc2C)s1 | -0.4 | 70.9* | x | 1.8 | 38.4
N/C(=N\OC(=O)Cc1ccccc1)c1ccccn1 | 0.1 | 15.5 | 10.8 | 1.8 | 3.3
CCCNC(=O)[C@H]1[C@H](CO)[C@H]2Cn3c(ccc(-c4cccc(C(=O)N(C)C)c4)c3=O)[C@@H]1N2 | x | x | -5.0 | x | x
C=CCNC(=O)c1ccc2nc(Cc3ccc(OC)cc3)oc2c1 | 6.1 | 77.8* | 3.0 | 4.0 | 62.9
COc1ccc(NC(=O)N(C)C[C@@H]2Oc3c(NS(=O)(=O)c4ccc(Cl)cc4)cccc3C(=O)N([C@@H](C)CO)C[C@@H]2C)cc1 | x | x | 5.2 | x | x
Cc1ccc(C(=O)N/N=C/c2cc(Br)ccc2O)cn1 | -4.9 | 11.9 | 20.0 | 15.6* | 4.8
Cc1ccc(-n2[nH]c(C)c(C=Nc3cc(C)ccn3)c2=O)cc1 | -0.9 | -32.7 | x | -27.8 | -21.3
CCN1C(=O)/C(=C2\SC(=S)N(CC3CCCO3)C2=O)c2ccccc21 (configuration not stated) | 2.8 | x | x | x | x
Clc1ccc2nc(CSc3nncn3-c3ccccc3)cn2c1 | 0.4 | 17.1 | -2.5 | -0.4 | 0.8
CC(C)/C=C1\CCc2c([nH]c3ccccc23)C1=O | -0.9 | 35.5 | -8.9 | 1.4 | 16.5
CCN(CC)S(=O)(=O)c1cccc(NC(=O)CCNC(=O)NC23CC4CC(CC(C4)C2)C3)c1 | x | -73.9 | -3.8 | 0.3 | -65.7*
Cc1[nH]n(-c2ccccc2)c(=O)c1N=Nc1ccccc1 | -1.0 | 40.6 | -4.4 | 1.6 | 25.4
COc1ccc(OC)c(NC(=O)CSCC(=O)O)c1 | 3.0 | -92.0 | -9.0 | -0.3 | -90.0*
COc1ccc([N+](=O)[O-])cc1N1C(=O)c2cccnc2C1=O | -1.8 | 12.4 | 49.7* | -0.6 | -5.4
COC(=O)c1nc(Cl)c(Cl)c(N)c1Cl | -2.4 | -76.9 | -1.5 | -0.2 | -72.5*
Cc1cc(C(=O)CSc2nnnn2C)c(C)n1Cc1ccco1 | 2.9 | 49.4 | 0.0 | 1.7 | 18.8
SMILES | HSP90 refold inh | HSF-1 act | ARNT TACC3 PPI | HIF activator | HSF1 inhib
Cc1[nH]n(-c2ccccc2)c(=O)c1/C=N/Nc1nncc(-c2ccccc2)n1 | 1.0 | -4.6 | 66.3* | -0.2 | -14.4
COc1ccc(OC)c(NC(=O)CS(=O)(=O)Cc2ccccc2)c1 | 1.2 | -71.3 | -0.3 | 0.4 | -60.5*
Cc1[nH]n(-c2ccc(Cl)cc2)c(=O)c1/C=N/c1nnc(-c2ccccc2)s1 | -2.6 | 24.6 | + | -0.2 | 5.2
CC(=O)N(C)C[C@H]1Oc2cc(-c3ccccc3F)ccc2S(=O)(=O)N([C@@H](C)CO)C[C@H]1C | x | x | -1.0 | x | x
N#CC1=C(N)Oc2n[nH]c(-c3cccs3)c2C1c1ccncc1 (configuration not stated) | 1.3 | 36.0 | -2.3 | -0.4 | 2.9
O=C([C@@H]1[C@@H](CO)[C@@H]2Cn3c(cccc3=O)[C@@H]2N1CCC(F)(F)F)N1CCCCC1 | x | x | 9.3* | x | x
CC(C)Cn1c(/C=N/Nc2nc3ccccc3[nH]2)nc2ccccc21 | 0.4 | 3.5 | -1.9 | 23.4* | 2.8
CCOC(=O)N1c2ccccc2C=CC1OCC (configuration not stated) | 5.8 | -11.4 | 6.0 | 0.2 | 0.1

Source: PubChem
